Laboratory results reported in PubChem BioAssay AID1159580 (chemical genetic matrix, 2015).
About 2,000 (36%) of roughly 5,500 compounds were called active. Roughly 18% stayed inconclusive and do not appear here. Cut-off read from the data, not from the text of the source: active = normalized growth mostly below about 0.91 (no sharp cut-off); inconclusive = no clear call, values can overlap the other calls; inactive = mostly above about 0.92. This is one part of the list.

Assay: chemical genetic growth profiling, strain panel (AID 1159580);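 note: tested at 20 µM; growth read once vehicle control cultures reached saturation at 30 °C; 1 = growth at the plate median or of vehicle wells; lower values mean less growth of the strain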
Details: growth OD

Measured: normalized growth

C#C[C@]1(O)CCC2C3CCc4cc(O)ccc4C3CC[C@@]21C (stereo partly drawn)
inactive: S. cerevisiae deletion strains, locus YJR043C, strain POL32, hits give low values 0.927 | S. cerevisiae deletion strains, locus YKL068W, hits give low values 1.03 | S. cerevisiae deletion strains, locus YKL085W, strain MDH1 (second series), hits give low values 1.01 | S. cerevisiae deletion strains, locus YKL085W, strain MDH1, hits give low values 1.01 | S. cerevisiae deletion strains, locus YKL160W, strain elf1, hits give low values 0.996 | S. cerevisiae deletion strains, locus YKR001C, strain vps1, hits give low values 0.959 | S. cerevisiae deletion strains, locus YKR026C, strain gcn3, hits give low values 1.05 | S. cerevisiae deletion strains, locus YKR091W, strain srl3, hits give low values 1.02 | S. cerevisiae deletion strains, locus YLL001W, strain dnm1, hits give low values 1.05 | S. cerevisiae deletion strains, locus YLL026W, hits give low values 1.01 | S. cerevisiae deletion strains, locus YLL041C, strain sdh2, hits give low values 1.03 | S. cerevisiae deletion strains, locus YLR027C, strain aat2, hits give low values 0.938 | S. cerevisiae deletion strains, locus YLR039C, strain RIC1, hits give low values 0.766 | S. cerevisiae deletion strains, locus YLR058C, strain SHM2, hits give low values 0.995 | S. cerevisiae deletion strains, locus YLR102C, strain apc9, hits give low values 1.03 | S. cerevisiae deletion strains, locus YLR113W, strain HOG1, hits give low values 1.05 | S. cerevisiae deletion strains, locus YLR221C, strain rsa3, hits give low values 0.965 | S. cerevisiae deletion strains, locus YLR258W, strain gsy2, hits give low values 0.982 | S. cerevisiae deletion strains, locus YLR262C, strain YPT6, hits give low values 0.683 | S. cerevisiae deletion strains, locus YLR268W, strain sec22, hits give low values 0.91 | S. cerevisiae deletion strains, locus YLR320W, strain mms22, hits give low values 0.898 | S. cerevisiae deletion strains, locus YLR330W, strain CHS5, hits give low values 1.01 | S. cerevisiae deletion strains, locus YLR342W, strain FKS1, hits give low values 0.983 | S. cerevisiae deletion strains, locus YLR357W, strain rsc2, hits give low values 1.1 | S. cerevisiae deletion strains, locus YLR370C, strain arc18, hits give low values 1.03 | S. cerevisiae deletion strains, locus YLR371W, strain rom2, hits give low values 1.03 | S. cerevisiae deletion strains, locus YLR384C, strain iki3, hits give low values 1.04 | S. cerevisiae deletion strains, locus YML016C, strain PPZ1, hits give low values 1.03 | S. cerevisiae deletion strains, locus YML032C, strain rad52, hits give low values 0.913 | S. cerevisiae deletion strains, locus YML120C, strain ndi1, hits give low values 0.985 | S. cerevisiae deletion strains, locus YML124C, strain tub3, hits give low values 1.03 | S. cerevisiae deletion strains, locus YMR058W, strain fet3, hits give low values 0.947 | S. cerevisiae deletion strains, locus YMR078C, strain ctf18, hits give low values 1.02 | S. cerevisiae deletion strains, locus YMR129W, hits give low values 1.02 | S. cerevisiae deletion strains, locus YMR205C, strain PFK2, hits give low values 0.995 | S. cerevisiae deletion strains, locus YMR223W, strain ubp8, hits give low values 0.948 | S. cerevisiae deletion strains, locus YMR231W, strain pep5, hits give low values 1.02 | S. cerevisiae deletion strains, locus YMR307W, strain GAS1, hits give low values 0.681 | S. cerevisiae deletion strains, locus YNL067W, strain RPL9B, hits give low values 0.9 | S. cerevisiae deletion strains, locus YNL071W, strain lat1, hits give low values 0.97 | S. cerevisiae deletion strains, locus YNL183C, strain NPR1, hits give low values 0.91 | S. cerevisiae deletion strains, locus YNL209W, strain ssb2, hits give low values 1.02 | S. cerevisiae deletion strains, locus YNL233W, strain BNI4, hits give low values 0.928 | S. cerevisiae deletion strains, locus YNL248C, strain rpa49, hits give low values 0.955 | S. cerevisiae deletion strains, locus YNL250W, strain rad50, hits give low values 0.989 | S. cerevisiae deletion strains, locus YNL271C, strain bni1, hits give low values 0.968 | S. cerevisiae deletion strains, locus YNL298W, strain CLA4, hits give low values 0.909 | S. cerevisiae deletion strains, locus YNL322C, strain KRE1 (second series), hits give low values 1.03 | S. cerevisiae deletion strains, locus YNL322C, strain KRE1, hits give low values 1.01 | S. cerevisiae deletion strains, locus YNR049C, strain mso1, hits give low values 1.04 | S. cerevisiae deletion strains, locus YNR052C, strain pop2, hits give low values 0.965 | S. cerevisiae deletion strains, locus YOL006C, strain TOP1, hits give low values 0.726 | S. cerevisiae deletion strains, locus YOL012C, strain htz1 2.07 | S. cerevisiae deletion strains, locus YOL147C, strain pex11, hits give low values 1.02 | S. cerevisiae deletion strains, locus YOR001W, strain rrp6, hits give low values 0.939 | S. cerevisiae deletion strains, locus YOR061W, strain CKA2, hits give low values 1.01 | S. cerevisiae deletion strains, locus YOR069W, strain VPS5, hits give low values 1.02 | S. cerevisiae deletion strains, locus YOR070C, strain gyp1, hits give low values 0.987 | S. cerevisiae deletion strains, locus YOR080W, strain dia2, hits give low values 1.01 | S. cerevisiae deletion strains, locus YOR083W, strain WHI5, hits give low values 0.974 | S. cerevisiae deletion strains, locus YOR106W, strain vam3, hits give low values 0.938 | S. cerevisiae deletion strains, locus YOR136W, strain idh2, hits give low values 1.01 | S. cerevisiae deletion strains, locus YOR144C, strain elg1, hits give low values 0.998 | S. cerevisiae deletion strains, locus YOR231W, strain MKK1, hits give low values 0.95 | S. cerevisiae deletion strains, locus YOR265W, strain rbl2, hits give low values 1.03 | S. cerevisiae deletion strains, locus YOR270C, strain vph1, hits give low values 0.905 | S. cerevisiae deletion strains, locus YOR290C, strain snf2, hits give low values 0.908 | S. cerevisiae deletion strains, locus YOR316C, strain cot1, hits give low values 1.04 | S. cerevisiae deletion strains, locus YPL078C, strain atp4, hits give low values 0.915 | S. cerevisiae deletion strains, locus YPL106C, strain sse1, hits give low values 1.14 | S. cerevisiae deletion strains, locus YPL240C, strain hsp82, hits give low values 1.02 | S. cerevisiae deletion strains, locus YPL241C, strain CIN2, hits give low values 1.03 | S. cerevisiae deletion strains, locus YPL256C, strain CLN2, hits give low values 1.03 | S. cerevisiae deletion strains, locus YPR119W, strain clb2, hits give low values 1.04 | S. cerevisiae deletion strains, locus YPR141C, strain kar3, hits give low values 1.04 | S. cerevisiae deletion strains, locus YPR163C, strain tif3, hits give low values 0.934 | S. cerevisiae deletion strains, locus YPR167C, strain met16, hits give low values 1.01 | S. cerevisiae deletion strains, strain wtn01, hits give low values 0.906 | S. cerevisiae strains, strain wild type, hits give low values 0.999
active: S. cerevisiae deletion strains, locus YJR066W, strain TOR1, hits give low values 0.81 | S. cerevisiae deletion strains, locus YKL009W, strain mrt4, hits give low values 0.827 | S. cerevisiae deletion strains, locus YLR262C, strain YPT6 (second series), hits give low values 0.735 | S. cerevisiae deletion strains, locus YLR342W, strain FKS1 (second series), hits give low values 0.724 | S. cerevisiae deletion strains, locus YLR418C, strain cdc73, hits give low values 0.791 | S. cerevisiae deletion strains, locus YMR125W, strain sto1, hits give low values 1.13 [resistant] | S. cerevisiae deletion strains, locus YNL307C, strain MCK1, hits give low values 0.813 | S. cerevisiae deletion strains, locus YOR184W, strain ser1, hits give low values 0.624 | S. cerevisiae deletion strains, locus YPL051W, strain arl3, hits give low values 0.91
